Read-out in assay [1]: Interleukin-8 (IL8), CXCL8 (gene 3576)
Kind of assay: BSK_3C_IL8: BioMAP Diversity Plus: 3C Assay for Interleukin-8 (IL8) Biomarker Activity (AID 2283020). The conditions noted are these: primary human endothelial cells (HUVEC); actives raise or lower the signal. The gist of the method: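 HUVEC, 3C stimulation; 24 h compound exposure; IL-8 read by ELISA; gain or loss of signal fitted relative to DMSO control.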

Read-out in assay [2]: Monokine induced gamma interferon (MIG), CXCL9 (gene 4283)
Kind of assay: BSK_3C_MIG: BioMAP Diversity Plus: 3C Assay for Monokine induced gamma interferon (MIG) Biomarker Activity (AID 2283021).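 For AC50: MIG protein level measured by immunoassay in the treated endothelial cultures.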 The conditions noted are these: primary human endothelial cells (HUVEC); actives raise or lower the signal. In short, it runs like this:
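HUVEC, 3C system; 24 h chemical exposure; MIG by ELISA; bidirectional fit vs DMSO baseline.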

The target of assay [3] is human Vitamin D Receptor (VDR), VDR (gene 7421) (UniProt P11473). Put plainly: ATG_VDR_TRANS: Attagene TRANS-FACTORIAL HepG2 Assay for human Vitamin D Receptor (VDR) (AID 2283022; active = hit-call score of the fitted dose curve at least 0.9, where 1 is the maximum). The gist of the method:
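Transactivation by an exogenous VDR-Gal4 chimera in transiently transfected HepG2 cells was measured as reporter transcript level 24 hours after chemical treatment. RT-PCR products were analysed by capillary electrophoresis and fitted in the positive direction relative to DMSO.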

A short description of assay [4]: BSK_3C_SRB: Viability Assessment in the BioMAP Diversity Plus: 3C Assay (AID 2283023).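 Note: fitted both ways against DMSO so a hit may be signal rise or drop.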 The conditions noted are these: primary human endothelial cells (HUVEC). The gist of the method: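 Cytotoxicity readout in parallel HUVEC 3C cultures: after 24 h compound exposure, cells fixed with 10% TCA, stained with 0.1% SRB and read at 560 nm. Gain or loss relative to DMSO fitted.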

Read-out in assay [5]: Matrix Metallopeptidase 1 (MMP1), MMP1 (gene 4312)
Put plainly: BSK_BE3C_MMP1: BioMAP Diversity Plus: BE3C Assay for Matrix Metallopeptidase 1 (MMP1) Biomarker Activity (AID 2283024). Particulars: primary human bronchial epithelial cells; actives raise or lower the signal. The gist of the method: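 ELISA read-out of MMP1 in human lung bronchial epithelial primary cultures, 24 h post-dose; bidirectional curve fit vs DMSO baseline, gain or loss of signal scored.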

Read-out in assay [6]: Pselectin, SELP (gene 6403)
Put plainly: BSK_4H_Pselectin: BioMAP Diversity Plus: 4H Assay for Pselectin Biomarker Activity (AID 2283026). The conditions noted are these: primary human endothelial cells (HUVEC); actives raise or lower the signal. The gist of the method: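 HUVEC, 24 h chemical exposure; P-selectin read by ELISA. Bidirectional curve fit vs DMSO baseline; gain or loss of signal scored.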

The nature of assay [7]: BSK_4H_SRB: Viability Assessment in the BioMAP Diversity Plus: 4H Assay (AID 2283027).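 For AC50: curves fitted both ways versus DMSO so AC50 may be loss or gain.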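 Note: cells exposed to compound for 24 h before staining.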 Particulars: primary human endothelial cells (HUVEC). The gist of the method:
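Cytotoxicity readout: sulforhodamine B (0.1%) staining of total protein after 10% TCA fixation, measured at 560 nm in human umbilical vein endothelium at 24 h. DMSO set the baseline; fitting was bidirectional.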

A short description of assay [8]: BSK_BE3C_SRB: Viability Assessment in the BioMAP Diversity Plus: BE3C Assay (AID 2283028).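 For AC50: fitted both ways so AC50 may mark signal gain or loss versus DMSO.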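 Note: measured 24 h after chemical dosing.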 The conditions noted are these: primary human bronchial epithelial cells. In short, it runs like this:
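Cytotoxicity read-out: SRB (0.1%) staining of TCA-fixed (10%) human lung bronchial epithelial cells, absorbance 560 nm, 24 h post-dosing. Curves fitted both directions relative to DMSO.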

Read-out in assay [9]: Thrombomodulin, THBD (gene 7056)
Put plainly: BSK_3C_Thrombomodulin: BioMAP Diversity Plus: 3C Assay for Thrombomodulin Biomarker Activity (AID 2283029). Particulars: primary human endothelial cells (HUVEC); actives raise or lower the signal. The gist of the method:
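HUVEC, 3C conditions; compound 24 h; thrombomodulin by ELISA; bidirectional curve fit vs DMSO baseline; parallel SRB total-protein staining for cytotoxicity.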

Read-out in assay [10]: Urokinase-type plasminogen activator receptor (uPAR), PLAUR (gene 5329)
Kind of assay: BSK_4H_uPAR: BioMAP Diversity Plus: 4H Assay for Urokinase-type plasminogen activator receptor (uPAR) Biomarker Activity (AID 2283030). Particulars: primary human endothelial cells (HUVEC); actives raise or lower the signal. In short, it runs like this: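 uPAR level read by ELISA on HUVEC cultures (BioMAP 4H) 24 h post-dosing, analyzed for gain or loss relative to DMSO. Parallel SRB staining assessed overt cytotoxicity.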

Read-out in assay [11]: Vascular endothelial growth factor receptor 2 (Homo sapiens) (UniProt P35968)
Kind of assay: BSK_4H_VEGFRII: BioMAP Diversity Plus: 4H Assay for Vascular endothelial growth factor receptor 2 (VEGFR2) Biomarker Activity (AID 2283031).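 For AC50: cell-surface VEGFR2 protein level quantified by ELISA.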 Particulars: primary human endothelial cells (HUVEC); actives raise or lower the signal. In short, it runs like this:
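Measured by ELISA after 24 h of compound treatment: VEGFR2 on primary human umbilical vein endothelial cells, fitted in both directions relative to DMSO. Parallel cultures received SRB staining (560 nm) for overt cytotoxicity.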

Read-out in assay [12]: Human Leukocyte Antigen - DR isotype (HLADR), HLA-DRA (gene 3122)
Put plainly: BSK_BE3C_HLADR: BioMAP Diversity Plus: BE3C Assay for Human Leukocyte Antigen - DR isotype (HLADR) Biomarker Activity (AID 2283032). Particulars: primary human bronchial epithelial cells; actives raise or lower the signal. The gist of the method: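 Primary human bronchial epithelial cells (BE3C); 24 h chemical exposure; HLA-DR by ELISA; bidirectional curve fit vs DMSO baseline.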

Read-out in assay [13]: Vascular cell adhesion molecule 1 (VCAM1), VCAM1 (gene 7412)
Kind of assay: BSK_4H_VCAM1: BioMAP Diversity Plus: 4H Assay for Vascular cell adhesion molecule 1 (VCAM1) Biomarker Activity (AID 2283033).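 For outcome: cell-surface VCAM-1 protein measured by ELISA.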 The conditions noted are these: primary human endothelial cells (HUVEC); actives raise or lower the signal. The gist of the method:
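HUVEC, 24 h post-dose; VCAM-1 by ELISA. Bidirectional curve fit vs DMSO baseline. Parallel SRB total-protein stain (0.1% SRB after 10% TCA fixation, 560 nm) for cytotoxicity.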

Read-out in assay [14]: Interferon-gamma inducible Protein 10 (IP10), CXCL10 (gene 3627)
Kind of assay: BSK_BE3C_IP10: BioMAP Diversity Plus: BE3C Assay for Interferon-gamma inducible Protein 10 (IP10) Biomarker Activity (AID 2283034). The conditions noted are these: primary human bronchial epithelial cells; actives raise or lower the signal. In short, it runs like this: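 ELISA readout of IP-10 in BE3C system: primary human bronchial epithelial cells, 24 h post-dosing; bidirectional curve fit vs DMSO baseline.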

Read-out in assay [15]: Monokine induced gamma interferon (MIG), CXCL9 (gene 4283)
Put plainly: BSK_BE3C_MIG: BioMAP Diversity Plus: BE3C Assay for Monokine induced gamma interferon (MIG) Biomarker Activity (AID 2283035).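 For outcome: MIG protein measured by ELISA in BE3C cultures after 24 h of dosing.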 Particulars: primary human bronchial epithelial cells; actives raise or lower the signal. In short, it runs like this: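 hu bronchial epithelial 1° cells, 24 h cpd; MIG by ELISA; bidirectional fit, DMSO = baseline.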

Read-out in assay [16]: Plasminogen activator inhibitor-1 (PAI1), SERPINE1 (gene 5054)
Put plainly: BSK_BE3C_PAI1: BioMAP Diversity Plus: BE3C Assay for Plasminogen activator inhibitor-1 (PAI1) Biomarker Activity (AID 2283037). The conditions noted are these: primary human bronchial epithelial cells; actives raise or lower the signal. The gist of the method: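 ELISA read-out of PAI-1 from human bronchial epithelial primary cells, 24 h post-dosing; bidirectional curve fit vs DMSO baseline, gain or loss of signal scored.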

Read-out in assay [17]: urokinase plasminogen activator (uPA), PLAU (gene 5328)
Put plainly: BSK_BE3C_uPA: BioMAP Diversity Plus: BE3C Assay for urokinase plasminogen activator (uPA) Biomarker Activity (AID 2283038).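 For outcome: uPA protein level quantified by ELISA in cell cultures; uPA read one day after compound addition.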 Particulars: primary human bronchial epithelial cells; actives raise or lower the signal. The gist of the method: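 ELISA for uPA on human primary bronchial epithelial cultures 24 h post-treatment, gain or loss against DMSO. Parallel SRB staining (0.1% after 10% TCA fixation, 560 nm) assessed overt cytotoxicity.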

Read-out in assay [18]: Urokinase-type plasminogen activator receptor (uPAR), PLAUR (gene 5329)
Kind of assay: BSK_BE3C_uPAR: BioMAP Diversity Plus: BE3C Assay for Urokinase-type plasminogen activator receptor (uPAR) Biomarker Activity (AID 2283039).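 For outcome: uPAR protein level measured by ELISA on the cells; cells exposed to compound for one day before measurement.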 The conditions noted are these: primary human bronchial epithelial cells; actives raise or lower the signal. The gist of the method:
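ELISA readout of uPAR on human lung primary bronchial epithelial cells, 24 h post-dosing. Bidirectional curve fit relative to DMSO vehicle baseline; gain or loss of signal both scored.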

The nature of assay [19]: BSK_3C_Vis: BioMAP Diversity Plus: 3C Assay for Morphology Visualization (AID 2283025).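 For AC50: light microscopy image of cell morphology used as background control.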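 Note: fitted both ways so gain or loss versus DMSO counts.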 Particulars: primary human endothelial cells (HUVEC). In short, it runs like this:
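HUVEC, 3C system; light microscopy of morphology at 24 h post-dose. Bidirectional fit vs DMSO baseline. Secondary readout, background-control function.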

Read-out in assay [20]: Transforming growth factor beta 1 (TGFb1), TGFB1 (gene 7040)
Kind of assay: BSK_BE3C_TGFb1: BioMAP Diversity Plus: BE3C Assay for Transforming growth factor beta 1 (TGFb1) Biomarker Activity (AID 2283036;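 for outcome: TGF-b1 protein level measured by ELISA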). The conditions noted are these: primary human bronchial epithelial cells; actives raise or lower the signal. In short, it runs like this:
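Read-out: ELISA for TGF-b1 in primary human bronchial epithelial cultures, 24 h post-dose. Bidirectional curve fitting vs DMSO control; gain or loss of signal both scored.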

For orientation: AC50 means the concentration giving half of the maximal activity seen.

Inconclusive results are not listed. Active and inactive are the calls of the source. Rule for the calls, unless noted: active = hit-call score of the fitted dose curve at least 0.9, where 1 is the maximum; inactive = score below 0.9.

human Vitamin D Receptor (VDR), VDR (gene 7421), sequence (P11473 whole entry, looked up, the tested form may be a part): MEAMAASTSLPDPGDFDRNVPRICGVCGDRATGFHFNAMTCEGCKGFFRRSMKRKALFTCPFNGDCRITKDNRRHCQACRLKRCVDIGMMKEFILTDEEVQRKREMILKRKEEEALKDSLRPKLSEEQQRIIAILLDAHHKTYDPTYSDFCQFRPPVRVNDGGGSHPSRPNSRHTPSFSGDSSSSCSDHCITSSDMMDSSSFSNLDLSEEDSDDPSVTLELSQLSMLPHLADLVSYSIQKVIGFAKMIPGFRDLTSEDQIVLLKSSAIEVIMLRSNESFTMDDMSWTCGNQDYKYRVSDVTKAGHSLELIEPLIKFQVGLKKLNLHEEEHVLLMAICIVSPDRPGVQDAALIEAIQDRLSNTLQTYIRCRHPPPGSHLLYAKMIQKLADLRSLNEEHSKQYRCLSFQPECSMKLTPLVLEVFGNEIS

For the molecule `OCC(O)CC(F)(F)C(F)(F)C(F)(F)C(F)(F)F` (stereo not given), the result in assay [1], in assay [2], in [3], in [4], in assay [5] and in [6] was inactive. Moreover, the outcome in [7], in assay [8], in assay [9], in assay [10], in assay [11] and in [12] was inactive. In addition, the outcome in assay [13], in assay [14], in [15], in assay [16], in assay [17] and in assay [18] was inactive.
Regarding `Cc1ccc(S(=O)(=O)C(I)I)cc1`, the AC50 in [1] was 4.26 µM (active); in assay [2], 3.75 µM (active); in assay [4] it was 5.27 µM (active); in [5], 11.4 µM (active); in [19], 1.85 µM (active); in assay [6] it was 1.87 µM (active). Moreover, the half-maximal activity concentration (AC50) was 1.98 µM (active) in [7]; 5.15 µM (active) in assay [8]; 4.78 µM (active) in assay [9]; 2.2 µM (active) in assay [10]; 1.87 µM (active) in [11]; 7 µM (active) in assay [12]. For the same molecule, the half-maximal activity concentration (AC50) is 2.19 µM (active) in [13]; 6.58 µM (active) in assay [14]; 11 µM (active) in assay [15]; 7.3 µM (active) in assay [20]; 5.39 µM (active) in [16]; 6.62 µM (active) in [17]. Moreover, the AC50 in [18] is 6.81 µM (active).
On to `O=C(c1ccccc1)c1ccc(O)cc1O`, for which the result in assay [1], in assay [2], in assay [4], in assay [5], in assay [19] and in [6] was inactive. Further, the outcome in [7], in [8], in [9], in assay [10], in assay [11] and in assay [12] was inactive. Also, the outcome in [13], in assay [14], in assay [15], in assay [20], in [16] and in assay [17] was inactive. The outcome in assay [18] was inactive.
As for `O=C(F)C1(F)C(F)(F)C(F)(F)C(F)(F)C(F)(F)C1(F)F`, the result in [1], in assay [2], in assay [3], in assay [4], in assay [5] and in assay [6] was inactive. The outcome in assay [7], in [8], in assay [9], in [10], in [11] and in assay [12] was inactive. For the same molecule, the outcome in assay [13], in assay [14], in assay [15], in assay [16], in [17] and in assay [18] was inactive.
With `OCC(F)(F)C(F)(F)C(F)(F)CO`, the outcome in [1], in assay [2], in assay [3], in assay [4], in [5] and in [6] was inactive. Further, the result in assay [7], in assay [8], in [9], in assay [10], in [11] and in assay [12] was inactive. For the same molecule, the outcome in [13], in assay [14], in assay [15], in assay [16], in [17] and in assay [18] was inactive.
Consider `NC(=O)C(F)(F)C(F)(F)C(F)(F)C(F)(F)C(N)=O`, for which the outcome in assay [1], in assay [2], in assay [3], in assay [4], in assay [5] and in assay [6] was inactive. Moreover, the result in assay [7], in assay [8], in assay [9], in assay [10], in assay [11] and in assay [12] was inactive. The outcome in assay [13], in assay [14], in assay [15], in assay [16], in assay [17] and in assay [18] was inactive.

(Values after PubChem BioAssay (EPA / NIEHS).)
